Common to all, as to assay: NCI-60 one-dose screen, 48 h (100 = growth as untreated, 0 = no growth, -100 = all killed)
Holding throughout (conditions): 10 µM unless noted

The subject of assay [1] is DU-145 prostate.
Assay [2] concerns K-562 leukemia.
The subject of assay [3] is MALME-3M melanoma.
The subject of assay [4] is MDA-MB-231 breast.
Assay [5] relates to RXF 393 renal.
For assay [6], the system named is SF-268 CNS.
Assay [7] has as its system SF-295 CNS.
The test system of assay [8] is SF-539 CNS.
The subject of assay [9] is UACC-257 melanoma.
The subject of assay [10] is M14 melanoma.

About 83,000 compounds went through this panel and 20% of them were active in at least one assay; those are over-represented in the sample as a whole.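 Single-concentration screen, 48 h exposure, 96-well plates. Endpoint: percent growth. Below 10 = active.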 Values without a mark were called inactive. Activity calls are given as the source filed them.

On to `CSc1nnc(-c2cnn3c2NC(c2ccccc2)C3)n1-c1ccc(C(F)(F)F)cc1` (stereo not given), for which the growth is 85.1% in assay [1]; 3.03% (active) in [2]; 69.8% in assay [3]; 64.8% in assay [4]; 79.1% in assay [5]; 65.1% in [6]. Also, the growth was 32% in assay [7], 80.3% in assay [8], 51.4% in assay [9] and 54.3% in assay [10].

Regarding `Cn1c(=O)c2[nH]c(N/N=C/c3ccccc3Br)nc2n(C)c1=O`, the growth in assay [1] is 104%; in assay [2], 87.9%; in assay [3], 107%; in assay [4] it was 97.8%; in assay [5], 121%; in assay [6], 104%. Moreover, the growth in assay [7] is 92.2%; in assay [8] it was 113%; in assay [9], 117%; in assay [10], 99.9%.

Consider `N#CCSc1nnc2n(Cc3ccccc3)c(=O)c3c4c(sc3n12)CCCC4`, for which the growth is 107% in [1]; 70.5% in assay [2]; 99.5% in [3]; 98.8% in [4]; 83% in assay [5]; 98% in [6]. In addition, the growth in [7] was 102%; in [8] it was 104%; in assay [9], 98.9%; in assay [10] it was 109%.

In the case of `Cc1nn(-c2ccccc2)c(Oc2ccccn2)c1-c1nc2ccccc2s1`, the growth is 98.6% in assay [1]; 90.7% in assay [2]; 103% in [3]; 124% in [4]; 86.1% in [5]; 92.9% in assay [6]. In addition, the growth in [7] is 115%; in assay [8], 108%; in assay [9], 98%; in [10], 108%.

Consider `COc1cccc(CNc2ncnc3c2ncn3C2OC(CO)C(O)C2O)c1O` (stereo not given), for which the growth in assay [1] was 0.439% (active); in [2], 6.7% (active); in assay [3] it was -1.1% (active); in assay [4], -46% (active); in assay [5], -13.3% (active); in assay [6], 22.8%. Moreover, the growth in assay [7] is -24.5% (active); in [8], -3.39% (active); in assay [9], 37.6%; in [10], 18.5%.

As for `C[C@]12C=CC(=O)C=C1CCC1C2[C@@H](O)C[C@@]2(C)C1CC[C@]2(O)C(=O)COC(=O)CCC(=O)O` (stereo not given in full), the growth was 107% in assay [1]; 104% in assay [2]; 94.8% in assay [3]; 94.7% in assay [4]; 126% in assay [5]; 105% in [6]. Moreover, the growth in assay [7] was 116%; in assay [8], 96.8%; in [9], 99.3%; in [10], 106%.

Take `Cc1ccc(-n2c(=S)[nH]c3sc4c(c3c2=O)CCC(=O)C4)cc1`: the growth in assay [1] was 37.8%; in assay [2], 17%; in assay [3], 50.9%; in assay [4], 54.6%; in [5] it was 23.8%; in assay [6], 48.2%. The growth in assay [7] is 47.9%; in assay [8] it was 11.8%; in assay [9], 54.5%; in [10] it was 25.9%.

For `C#CCOc1cccc(Nc2ncnc3ccc(NC(=O)CCl)cc23)c1`, the growth was -1.66% (active) in [1]; -13.1% (active) in assay [2]; -76.3% (active) in assay [3]; -37.8% (active) in [4]; -77.1% (active) in assay [5]; -8.71% (active) in assay [6]. For the same compound, the growth in [7] is -67.7% (active); in [8], -86.6% (active); in assay [9], -67.1% (active); in [10] it was -47.8% (active).

For the compound `CCc1ccc(C(=O)/C=C/C23c4ccccc4C(c4ccccc42)C2C(=O)NC(=O)C23)cc1` (stereo not given), the growth in assay [1] was 12.6%; in assay [2], 8.82% (active); in [3], -59.9% (active); in assay [4] it was 9.93% (active); in assay [5], -48.7% (active); in assay [6] it was 26.5%. Also, the growth in assay [7] is 12.9%; in [8] it was 11%; in assay [9] it was 27.8%; in assay [10], -8.91% (active).

For `COc1ccc2nc(NC(=O)CSc3nnc4n3S(=O)(=O)c3ccccc3N4C)sc2c1`, the growth is 115% in assay [1]; 91.2% in [2]; 120% in assay [3]; 94.5% in [4]; -29.4% (active) in assay [5]; 95.8% in assay [6]. The growth is 127% in [7], 106% in [8], 82.4% in assay [9] and 101% in assay [10].

Turning to `COc1ccc(OC)c(C(=O)/C=C/c2cc3c(c(OC)c2OC)OCO3)c1`, the growth is 41.7% in assay [1]; 29.7% in assay [2]; 80.9% in [3]; 83.2% in [4]; 63.9% in assay [5]; 63.2% in assay [6]. For the same compound, the growth is 84.1% in assay [7], 87.6% in assay [8], 72.5% in [9] and 78.6% in assay [10].

For the compound `O=S(=O)(NCCNc1cc(-c2c(-c3cccc(O)c3)nc3sccn23)ccn1)c1ccc(C(F)(F)F)cc1`, the growth in [1] is 43.1%; in [2], 22.8%; in [3], 57.8%; in assay [4] it was 53.2%; in assay [5] it was 42.1%; in assay [6], 34.9%. In addition, the growth in [7] is 31.2%; in assay [8] it was 62.3%; in [9], 51.8%; in [10], 36.9%.

In the case of `Cc1ccc(C2=Nc3c(N)ncnc3NC(c3ccc4c(c3)OCO4)C2)cc1` (stereo not given), the growth in [1] is 98%; in assay [2], 14.8%; in [3], 51.8%; in assay [4], 61.3%; in assay [5] it was 59.4%; in [6], 72.9%. The growth was 40.8% in [7], 67.7% in assay [8], 96.2% in assay [9] and 39% in [10].

For the compound `Cc1ccc(S(=O)(=O)N2CCCC2CO)cc1` (stereo not given), the growth is 104% in [1]; 114% in assay [2]; 83.8% in assay [3]; 100% in [4]; 103% in assay [5]; 101% in assay [6]. The growth is 112% in assay [7], 94.4% in assay [8], 107% in assay [9] and 95.1% in [10].

Regarding `COc1cc(OC)cc(C2=C3CC[C@@H]4[C@H](CC[C@]5(C)C(=O)CC[C@@H]45)C3=CC3C(O)c4cccnc4N4C(=O)COC234)c1` (stereo not given in full), the growth was 110% in [1]; 92.7% in assay [2]; 103% in assay [3]; 97.8% in assay [4]; 107% in assay [5]; 92.8% in [6]. The growth in [7] was 97.6%; in assay [8], 102%; in [9] it was 98.1%; in [10], 104%.

For `COc1ccc2c(O)c(/C=C3\N=Nc4ccccc43)oc2c1C[C@@H]1CCNC[C@H]1F`, the growth in assay [1] is 78.6%; in assay [2], -37.6% (active); in [3] it was 52.9%; in assay [4], 15.4%; in [5], 80.5%; in assay [6], 50.3%. In addition, the growth is 79.2% in assay [7], -82.9% (active) in [8], 77.2% in assay [9] and 51.6% in assay [10].

Turning to `c1cnc2[nH]cc(-c3csc(-c4cn(CCCN5CCOCC5)c5ccccc45)n3)c2c1`, the growth in assay [1] is 82%; in assay [2], 1.22% (active); in assay [3], 61.1%; in assay [4] it was 27.1%; in assay [5] it was 24.9%; in assay [6] it was 52.3%. Further, the growth in assay [7] is 16.7%; in assay [8], 52.9%; in assay [9] it was 85%; in assay [10] it was 14.5%.

Regarding `Cc1cccnc1NC(=S)Nc1ncccc1C`, the growth in [1] was 113%; in [2] it was 65.3%; in assay [3], 113%; in assay [4], 112%; in [5] it was 92.3%; in assay [6] it was 108%. For the same compound, the growth in assay [7] was 81.2%; in assay [8], 107%; in assay [9] it was 116%; in assay [10], 102%.

As to `COc1ccc(C2c3sc4c(F)cccc4c3Oc3nc[nH]c(=O)c32)cc1` (stereo not given), the growth in assay [1] was 98.2%; in assay [2] it was 72.2%; in [3] it was 94.4%; in assay [4], 72.7%; in [5], 72.3%; in assay [6], 82%. In addition, the growth in assay [7] was 88%; in assay [8] it was 77.4%; in [9], 105%; in assay [10], 91.4%.

`COc1ccc(-c2nc(/C=C3\SC(=NCc4ccccc4)NC3=O)c3ccccn23)cc1`: the growth in [1] was -88.6% (active); in assay [2] it was 18.4%; in assay [3], -33.1% (active); in [4] it was -13.9% (active); in assay [5], -86.7% (active); in assay [6], -37.4% (active). The growth in assay [7] is 17.5%; in assay [8], -43.4% (active); in assay [9] it was -17% (active); in assay [10] it was -95.7% (active).

As to `COC(=O)c1c2c(c[n+]([O-])c1C)C(=O)C(NCc1ccccc1)=CC2=O`, the growth in assay [1] was -87.1% (active); in assay [2] it was 1.41% (active); in [3], -93.4% (active); in assay [4], -3.95% (active); in [5], -26% (active); in assay [6], -13.9% (active). In addition, the growth is -45.3% (active) in [7], -71.7% (active) in [8], -81.5% (active) in assay [9] and -77.8% (active) in assay [10].

Turning to `COc1cc2c(c(OC)c1OC)C(=O)CC(c1cccc(NC(=O)c3ccc(Br)cc3)c1)O2` (stereo not given), the growth in assay [1] is 58.7%; in assay [2], 5.9% (active); in [3], 46.6%; in [4] it was 37.3%; in [5], 66.3%; in assay [6], 57.6%. The growth is 41.8% in assay [7], 79.1% in [8], 53.1% in assay [9] and 20% in [10].

With `Cn1cc(-c2nonc2-c2c[nH]c3ccc(Br)cc23)c2cc(Br)ccc21`, the growth is 23.2% in assay [1]; 7.65% (active) in assay [2]; 39.9% in [3]; 31.9% in assay [4]; 18.2% in [5]; 37.8% in assay [6]. The growth was 22.4% in [7], 46% in assay [8], 66.8% in assay [9] and 42.7% in [10].

Take `O=C(NNC(=O)c1ccc(-n2cc(-c3ccccc3)nn2)cc1)Nc1ccccc1`: the growth in [1] was 106%; in assay [2], 105%; in assay [3], 113%; in [4], 108%; in [5], 103%; in assay [6], 90.2%. The growth in assay [7] was 101%; in assay [8], 96%; in assay [9], 103%; in assay [10], 97.6%.

`Cn1c(O)c(C=NCCN=Cc2c(O)n(C)c(=O)n(C)c2=O)c(=O)n(C)c1=O`: the growth in assay [1] was 110%; in assay [2], 34.5%; in assay [3], 90.4%; in assay [4], 101%; in assay [5] it was 111%; in assay [6] it was 105%. The growth was 101% in [7], 93.9% in [8], 101% in [9] and 102% in [10].
